Compound activity deposited in PubChem by The Scripps Research Institute Molecular Screening Center.
NR5A2 inv ag – suppresses constitutive activity of human LRH-1; O00482; HEK293T StAR-luciferase reporter, LRH-1 transfected, 24 h; inhibition, % at 3.6 µM; hit rate 0.13% among 360,000;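 active = inhibition above the mean inhibition of all tested compounds plus 3 SD, cut at about 73% in these data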
COUP-TFII inh – blocks human COUP-TFII nuclear receptor; P24468; HEK293T NGFI-A luciferase reporter, luminescence; inhibition, % at 8.6 µM; hit rate 0.7% among 370,000; AID 686940;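 active = inhibition above a per-plate cutoff, mean inhibition of test wells between control levels plus 3 SD, cut at about 38% in these data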;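 note: cells cotransfected with COUP-TFII expression vector driving the NGFI-A reporter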
SRC1 inh – inhibitors of human steroid receptor coactivator 1 (SRC1). hit rate 0.12% among 360,000. HEK293 GAL4-SRC1 luciferase reporter, luminescence. Q15788. inhibition, % at 3.6 µM. AID 588354;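 active = inhibition above the campaign mean plus 3 SD, with each screening campaign given its own cutoff, cut at about 60% in these data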
GalR3 antagonist – blocks the human galanin receptor 3; O60755; HEK293 GalR3-CNG cAMP membrane potential fluorescence; galR3 body fused to GalR1 C-terminus; inhibition, % at 3 µM; hit rate 0.44% among 360,000;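 active = inhibition above the screen-wide average plus 3 SD, cut at about 13% in these data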;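 note: forskolin and galanin both at EC90 stimulate the cells; cAMP rise reported by CNG channel membrane potential dye signal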
SRC3 inh – inhibits human SRC3 coactivator. Q9Y6Q9. HEK293 GAL4-SRC3 luciferase reporter, luminescence. inhibition, % at 3.6 µM. hit rate 0.17% among 360,000. AID 588352;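 active = inhibition above a per-campaign cutoff, the mean of all compounds plus 3 SD, cut at about 60% in these data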;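 note: higher means less SRC3-driven luciferase light from the GAL4 reporter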
NCOA2 inhibitor – inhibits human steroid receptor coactivator 2; HEK293 GAL4-SRC2 luciferase reporter, luminescence; inhibition, % at 9 µM; hit rate 0.17% among 370,000; Q15596;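 active = inhibition above the mean inhibition of all tested compounds plus 3 SD, set per campaign, cut at about 52% in these data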
GalR3 antag conf – GalR3 (human) antagonism, confirmation; inhibition, % at 3 µM; shares compounds with GalR3 antagonist; hit rate 59% among 1,600; HEK293 GalR3 CNG cAMP biosensor, membrane potential fluorescence; galR3 fused to GalR1 carboxy tail; challenged with forskolin and galanin at EC90;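 active = inhibition above the primary screen's cutoff, the mean inhibition of all screened compounds plus 3 SD, cut at about 13% in these data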
HEK-CNG parental – counter-screen for GalR3 antagonists: nonspecific agonists in parental HEK-CNG cells | shares compounds with GalR3 antagonist | HEK293-CNG parental cells, cAMP membrane potential fluorescence; normalised: DMSO wells 0%, forskolin wells 100% | activation, % at 3 µM | hit rate 10% among 1,600 | AID 652268; in the data active = activation above about 1.3%
Gal4-VP16 ctr – VP16 inhibition counter-screen for COUP-TFII; hit rate 25% among 2,500; inhibition, % at 8.5 µM; HEK293 Gal4-VP16 luciferase reporter, luminescence; shares compounds with COUP-TFII inh; in the data active = inhibition above about 13%
COUP-TFII conf – confirmation of human COUP-TFII (NR2F2) inhibitors | AID 687008 | shares compounds with COUP-TFII inh | inhibition, % at 8.5 µM | HEK293 NGFI-A luciferase reporter, luminescence | hit rate 45% among 2,500;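 active = mean inhibition over three repeats above a set limit taken from the earlier primary screen, cut at about 38% in these data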
Numbers stand for hits. A selection: hits, their analogues and other compounds. The true share with any hit is near 1.1%.

Results for O=C(N/N=C/c1ccccc1C(=O)O)c1ccc(COc2cccc3cccnc23)cc1 ?
NR5A2 inv ag: inactive; COUP-TFII inh: inactive; SRC1 inh: inactive; GalR3 antagonist: inactive; SRC3 inh: inactive; NCOA2 inhibitor: inactive

How did COCCNc1nc(N)c([N+](=O)[O-])c(NC2CCCCC2)n1 do in these assays?
NR5A2 inv ag: inactive; COUP-TFII inh: inactive; SRC1 inh: inactive; GalR3 antagonist: inactive; SRC3 inh: inactive; NCOA2 inhibitor: inactive

How did COc1cc([C@@H]2c3cc4c(cc3[C@H](O)[C@H]3COC(=O)[C@H]23)OCO4)cc(OC)c1OC do in these assays?
NR5A2 inv ag: inactive; COUP-TFII inh: inactive; SRC1 inh: inactive; SRC3 inh: inactive; NCOA2 inhibitor: inactive

Results for CCOC(=O)c1ccc(NC(=O)c2ccc(C)c(S(=O)(=O)N3CCOCC3)c2)cc1 ?
NR5A2 inv ag: 80; COUP-TFII inh: 81; SRC1 inh: inactive; GalR3 antagonist: 98; SRC3 inh: inactive; NCOA2 inhibitor: inactive; GalR3 antag conf: 107; HEK-CNG parental: inactive; Gal4-VP16 ctr: inactive; COUP-TFII conf: 82

Results for Cc1cc(C(=O)CSc2nc3ccccc3[nH]2)c(C)n1CC1CCCO1 (stereo not drawn) ?
NR5A2 inv ag: inactive; COUP-TFII inh: 80; SRC1 inh: inactive; GalR3 antagonist: 110; SRC3 inh: 73; NCOA2 inhibitor: 63; GalR3 antag conf: inactive; HEK-CNG parental: inactive; Gal4-VP16 ctr: 34; COUP-TFII conf: 88

What do the screens show for `O=C1c2ccccc2C2Cc3nnccc3CN12` (stereo not drawn)?
COUP-TFII inh: inactive; GalR3 antagonist: inactive; NCOA2 inhibitor: inactive

Results for Cc1ccccc1S(=O)(=O)N(C)C[C@H]1OCc2cnnn2CCCC(=O)N([C@H](C)CO)C[C@@H]1C ?
COUP-TFII inh: inactive; GalR3 antagonist: inactive; NCOA2 inhibitor: inactive

What do the screens show for `O=C(C1CCN(c2nc(-c3ccc(Br)cc3)cs2)CC1)N1CCNCC1`?
COUP-TFII inh: inactive

How did CC(=O)c1ccc(N2CCN(S(=O)(=O)c3ccc4c(c3)CC(C)N4C(C)=O)CC2)cc1 (stereo not drawn) do in these assays?
NR5A2 inv ag: inactive; COUP-TFII inh: 58.9; SRC1 inh: inactive; GalR3 antagonist: 98.5; SRC3 inh: inactive; NCOA2 inhibitor: inactive; GalR3 antag conf: 105.6; HEK-CNG parental: inactive; Gal4-VP16 ctr: inactive; COUP-TFII conf: 44.3

What do the screens show for `O=c1cc(CSc2nnc(-c3cccs3)n2Cc2ccccc2)nc2sc3ccccc3n12`?
NR5A2 inv ag: inactive; COUP-TFII inh: 61.8; SRC1 inh: inactive; GalR3 antagonist: 73.6; SRC3 inh: inactive; NCOA2 inhibitor: inactive; GalR3 antag conf: 107.5; HEK-CNG parental: inactive; Gal4-VP16 ctr: inactive; COUP-TFII conf: inactive

How did O=C(Nc1ccc(OCC(F)(F)C(F)F)c(C(F)(F)F)c1)c1ccccc1O do in these assays?
NR5A2 inv ag: inactive; COUP-TFII inh: 69; SRC1 inh: inactive; GalR3 antagonist: 19; SRC3 inh: inactive; NCOA2 inhibitor: inactive; GalR3 antag conf: 16; HEK-CNG parental: inactive; Gal4-VP16 ctr: inactive; COUP-TFII conf: inactive

What do the screens show for `C1=C(CCNc2ncnc3c2[nH]c2ccccc23)CCCC1`?
NR5A2 inv ag: inactive; COUP-TFII inh: 67; SRC1 inh: inactive; GalR3 antagonist: 84; SRC3 inh: inactive; NCOA2 inhibitor: inactive; GalR3 antag conf: 98; HEK-CNG parental: 1.4; Gal4-VP16 ctr: inactive; COUP-TFII conf: 48

Results for Brc1ccc(-c2ncc(-c3ccccc3)cn2)cc1 ?
NR5A2 inv ag: inactive; COUP-TFII inh: inactive; SRC1 inh: inactive; SRC3 inh: inactive; NCOA2 inhibitor: inactive; GalR3 antag conf: inactive; HEK-CNG parental: inactive
